# Laboratory results from article PMC6792352, “Limited Chemical Structural Diversity Found to Modulate Thyroid Hormone Receptor in the Tox21 Chemical Library” (Environmental Health Perspectives, 2019).
# Counter-ions that a name gives are not always drawn.
# System: thyroid hormone receptor (endogenous TRα and TRβ)
# Design: species or system GH3-TRE-Luc (rat pituitary); GH3-TRE-Luc luciferase reporter, antagonist mode against 1 nM T3, loss of signal, qHTS
# Conditions: read-out: Average AC50 (uM) GH3-TRE-Antag, antagonist mode, 1 nM T3, no GH3 cytotoxicity hit, Average AC50 (uM) GH3-TRE-Antag, 24 h
row,Compound,AC50
1,Nc1c2c(nc3ccccc13)CCCC2 [Tacrine],41.7 µM
2,CCCCCC[n+]1ccccc1 [1-Hexylpyridinium chloride],71.1 µM
3,OCCOCCN1CCN(C2=Nc3ccccc3Sc3ccccc32)CC1 [Quetiapine fumarate],23.5 µM
4,CCCCCCn1cc[n+](C)c1 [1-Hexyl-3-methylimidazolium trifluoromethanesulfonate],52.5 µM
